Assay [1] has as its system MKL-1. Put plainly: qHTS assay to identify novel small-molecules to repurpose for Merkel cell carcinoma treatment (AID 1296009). Note: nearly all actives have a fitted effect of over 60% in size. Note: potency is the fitted concentration of half-maximal effect. The settings on record: MCC and control cell lines, CellTiter-Glo viability, 72 h; series mostly up to 46 µM. The method, boiled down: (§1)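 qHTS format: cells treated with library compounds in DMSO across 8 (NPC) or 11 (MIPE) concentrations. Readout after 72 hr at 37 degree celsius was CellTiter-Glo luminescence.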

Assay [2] has as its system MKL-2. The description is as above. The settings on record: MCC and control cell lines, CellTiter-Glo viability, 72 h; series mostly up to 46 µM. The method, boiled down:
as §1
(ATP-based viability assays read luminescence as a measure of living cells.)

Assay [3] deals with UISO. Described as above. The conditions noted are these: MCC and control cell lines, CellTiter-Glo viability, 72 h; series mostly up to 46 µM. The method, boiled down:
as §1

For assay [4], the system named is WaGa. The assay is described as above. The settings on record: MCC and control cell lines, CellTiter-Glo viability, 72 h; series mostly up to 46 µM. The method in brief:
as §1

Assay [5] has as its system HeLa. Put plainly: Primary qHTS to identify gynecologic anti-cancer compounds using libraries of approved drugs and bioactive compounds (AID 1345084). Note: nearly all actives have a fitted effect of over 55% in size. Note: potency is the fitted concentration of half-maximal effect. The conditions noted are these: Gynecologic cancer cell panel viability, ATPlite luminescence, 48 h; series mostly up to 57.5 µM. The method, boiled down:
(§2)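 48 h compound exposure at 37 C, 5% CO2; five-point qHTS. ATPlite luminescence readout of cell ATP.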
In general terms: Quantitative high-throughput screening tests each substance at several concentrations.

Assay [6] deals with JEG-3. Described as above. The settings on record: Gynecologic cancer cell panel viability, ATPlite luminescence, 48 h; series mostly up to 57.5 µM. The method in brief:
as §2

Assay [7] concerns PA-1. The description is as above. The conditions noted are these: Gynecologic cancer cell panel viability, ATPlite luminescence, 48 h; series mostly up to 57.5 µM. The method, boiled down: as §2
The test system of assay [8] is Tov-21-G. Described as above. The conditions noted are these: Gynecologic cancer cell panel viability, ATPlite luminescence, 48 h; series mostly up to 57.5 µM. The method, boiled down:
as §2

Assay [9] in a line: qHTS assay to identify inhibitors of the type 1 interferon - major histocompatibility complex class I in skeletal muscle: Counter screen cell viability and HiBit confirmation (AID 1347412). For all read-outs here: nearly all actives have a fitted effect of over 60% in size. Note: potency is the fitted concentration of half-maximal effect. The conditions noted are these: iHSKM muscle cells + IFN-b, HiBiT or CellTiter-Glo, 24 h; for activity change, negative = inhibition: at 45.9 µM (top of the series). The method, boiled down: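 Human myoblast knock-in line, 4.0 ng/ml IFN-beta stimulation, 24 h compound treatment. Endpoints: HiBiT lytic luminescence (HLA-B level) and CellTiter Glo (ATP). Dosing 12 concentrations, 3-fold steps, 46 uM highest final.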

The test system of assay [10] is C33A. Nature of the assay: Primary qHTS to identify gynecologic anti-cancer compounds using libraries of approved drugs and bioactive compounds (AID 1345084). Note: nearly all actives have a fitted effect of over 55% in size. Note: potency is the fitted concentration of half-maximal effect. The settings on record: Gynecologic cancer cell panel viability, ATPlite luminescence, 48 h; series mostly up to 57.5 µM. The method, boiled down:
as §2

Assay [11] deals with CAOV3. Described as above. The conditions noted are these: Gynecologic cancer cell panel viability, ATPlite luminescence, 48 h; series mostly up to 57.5 µM. The method in brief:
as §2

Assay [12] has as its system CASKI. Described as above. The settings on record: Gynecologic cancer cell panel viability, ATPlite luminescence, 48 h; series mostly up to 57.5 µM. The method, boiled down: as §2
Assay [13] deals with Es-2. The description is as above. The conditions noted are these: Gynecologic cancer cell panel viability, ATPlite luminescence, 48 h; series mostly up to 57.5 µM. The method, boiled down: as §2
For assay [14], the system named is Hek293T. Described as above. The settings on record: Gynecologic cancer cell panel viability, ATPlite luminescence, 48 h, control line for the selectivity index; series mostly up to 57.5 µM. The method in brief: as §2
Assay [15] concerns OV90. The assay is described as above. The settings on record: Gynecologic cancer cell panel viability, ATPlite luminescence, 48 h; series mostly up to 57.5 µM. The method in brief: as §2
Assay [16] concerns SKOV3. Described as above. The conditions noted are these: Gynecologic cancer cell panel viability, ATPlite luminescence, 48 h; series mostly up to 57.5 µM. The method, boiled down:
as §2

Assay [17] deals with Tov112D. Described as above. The settings on record: Gynecologic cancer cell panel viability, ATPlite luminescence, 48 h; series mostly up to 57.5 µM. The method in brief:
as §2

Assay [18] can be described thus: Drug repurposing screens with cells derived from glioblastoma tumor samples (AID 1345199). Note: nearly all actives have a fitted effect of over 40% in size. The settings on record: GBM patient neurospheres viability, ATP luminescence, 48 h. The method, boiled down: (§3)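 Four patient lines of CD133+ GBM neurospheres were screened at several concentrations; hits were retested in those lines plus three slower-growing GBM lines, using 48-hour treatment and ATP-based viability.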

Assay [19] deals with astro. The assay is described as above. The conditions noted are these: viability, ATP luminescence, 48 h; series mostly up to 45.9 µM. The method, boiled down:
as §3

Each structure is given as a SMILES string. Inconclusive results are not listed. A number with no mark means an inactive call. Calls of active or inactive are those of the source. Calls come from the whole dose curve; as a rule, active = well fitted curve in the direction sought with a large enough effect; inconclusive = small, poorly fitted or top-dose-only effect, or another doubt; inactive = no such curve, though single readings can be large; an effect the other way counts as inactive or inconclusive.
% is set by controls: 0 for no effect and ±100 for the full control effect.

For the compound `c1ccc2c(CCNc3ccc(Nc4ccncc4)cc3)c[nH]c2c1`, the Potency in assay [1] is 9350 nM (active); in assay [2], 5.9 µM (active); in assay [3], 13.2 µM (active); in assay [4], 7.43 µM (active); in assay [7], 10 µM (active). The Potency result in assay [5], in [6] and in [8] was “inactive” in each case. For the same compound, the activity change, negative = inhibition is 19.8% in assay [9] (HiBiT) and -28.3% in assay [9] (Viability).
For the compound `CC(C)Nc1cc(C(F)(F)F)cc2nc(NC(=O)c3cccnc3)nn12`, the Potency result in [1], in assay [2], in assay [3], in assay [4], in assay [10] and in assay [11] was “inactive” in each case. The Potency entry in [12], in assay [13], in [5], in [14], in [6] and in assay [15] was “inactive” in each case. Moreover, the Potency entry in [16] and in assay [8] was “inactive” throughout.
As to `CCN(CC)CCCCNc1ncc2cc(-c3cc(OC)cc(OC)c3)c(NC(=O)NC(C)(C)C)nc2n1`, the Potency result in [1], in [2] and in [4] was “inactive” each time.
Consider `NC(=O)c1c(OCc2c(F)cc(Br)cc2F)nsc1NC(=O)NCCCCN1CCCC1`, for which the Potency result in assay [1], in assay [2], in [10], in assay [13], in [5] and in assay [14] was “inactive” throughout. Further, the Potency result in assay [6] and in [15] was “inactive” throughout. In [9] (HiBiT), the activity change, negative = inhibition is -22.6%.
In the case of `NCC(=O)Nc1ccc(-n2nc(C(F)(F)F)cc2-c2ccc3c(ccc4ccccc43)c2)cc1`, the Potency result in assay [1], in assay [2], in assay [10], in assay [11], in assay [12] and in assay [13] was “inactive” in each case. Also, the Potency entry in assay [15], in assay [16] and in [17] was “inactive” each time.
Turning to `Cc1ccc2nc(NC(=O)CSc3nc4c(c(=O)n3-c3ccccc3)SCC4)sc2c1`, the Potency entry in assay [1], in assay [2], in assay [10], in assay [12], in [13] and in [5] was “inactive” throughout. In addition, the Potency entry in assay [14], in [6], in [15], in assay [7], in assay [8] and in assay [17] was “inactive” in each case.
Regarding `O=c1[nH]c(=O)n(C2CCCO2)cc1F` (stereo unspecified), the Potency entry in assay [1], in assay [2], in assay [3] and in assay [19] was “inactive” each time. In addition, the activity, negative = cell killing in [18] (at 45.9 µM (top of the series), tumour line B) is -6.45%; in assay [18] (at 45.9 µM (top of the series), tumour line D), -14.2%; in assay [18] (at 46 µM (top of the series), tumour line A), -9.36%; in assay [18] (at 46.1 µM (top of the series), tumour line C), -4%.
As to `Cc1cn2c(-c3cn[nH]c3)cnc2c(Nc2ccc(C(=O)N3CCNCC3)cc2F)n1`, the Potency entry in assay [1], in assay [2], in assay [4], in [10], in assay [12] and in [13] was “inactive” in each case. The Potency entry in assay [14], in assay [6] and in assay [15] was “inactive” each time.
As to `CC(C)c1nn(-c2c(Cl)cccc2Cl)c2nc(Cc3ccc(OCCO)cc3)[nH]c(=O)c12`, the Potency is 132 nM (active) in assay [1]; 0.105 µM (active) in [2]; 0.105 µM (active) in [3]; 282 nM (active) in assay [10]; 158 nM (active) in assay [11]; 0.501 µM (active) in assay [12]. Further, the Potency is 0.251 µM (active) in assay [7], 1.41 µM (active) in assay [16], 0.282 µM (active) in assay [17] and 35.2 nM (active) in [9] (HiBiT). The activity change, negative = inhibition in assay [9] (Viability) is 27.7%.
Take `Cc1c(C)n(Cc2ccc(-c3ccccc3C(=O)O)cc2)c2ccc(C(=O)N[C@@H](C)c3ccc([N+](=O)[O-])cc3)cc12`: the Potency in assay [1] is 372 nM (active); in [2] it was 0.332 µM (active); in assay [4] it was 0.469 µM (active). For the same compound, the Potency result in assay [10], in assay [11], in [12], in assay [13], in assay [5] and in assay [14] was “inactive” each time. Besides, the Potency entry in assay [6], in assay [15], in [8] and in assay [17] was “inactive” each time.
`CC(C)C[C@H](NC(=O)CNC(=O)c1cc(Cl)ccc1Cl)B(O)O`: the Potency was 743 nM (active) in assay [1]; 0.264 µM (active) in assay [2]; 0.59 µM (active) in assay [3]; 0.296 µM (active) in assay [4]; 557 nM (active) in assay [9] (HiBiT).
Take `Cc1nc(Nc2n[nH]c3c2CN(C(=O)N[C@H](CN(C)C)c2ccccc2)C3(C)C)c2sccc2n1`: the Potency in assay [1] is 1480 nM (active); in [2] it was 2.64 µM (active); in [3], 1.48 µM (active); in assay [12], 7.94 µM (active); in [13], 8.91 µM (active); in assay [5], 8.91 µM (active). Moreover, the Potency in [14] was 3.55 µM (active); in [15], 1.58 µM (active); in [16], 7.08 µM (active); in assay [17], 8.91 µM (active); in [9] (HiBiT) it was 62.5 nM (active). Further, the activity change, negative = inhibition in assay [9] (Viability) was 5.01%.
For `CCS(=O)(=O)c1cccc(-c2cc(C(=O)NC3CCN(C)CC3)c(C)c3[nH]c4ncc(C)cc4c23)c1`, the Potency in assay [1] is 132 nM (active); in assay [2], 8.33 µM (active); in [3], 2.35 µM (active); in [12] it was 2.82 µM (active); in assay [13], 12.6 µM (active); in assay [5], 1.58 µM (active). Further, the Potency was 12.6 µM (active) in [14]; 8.91 µM (active) in assay [6]; 1.26 µM (active) in [7]; 5.62 µM (active) in assay [16]; 2 µM (active) in assay [17]; 2790 nM (active) in [9] (HiBiT).
Turning to `CC[C@@H]1C(=O)N(C)c2cnc(Nc3ccc(C(=O)NC4CCN(C)CC4)cc3OC)nc2N1C1CCCC1`, the Potency in [1] was 23.5 nM (active); in assay [2], 3.32 µM (active); in [4], 4.69 µM (active). Besides, the activity change, negative = inhibition in [9] (Viability) was -4.51%.

For the origin of these results see PubChem BioAssay (NCATS).
